Test results as given in the supplement of paper PMC13380429.
A number with no mark means an inactive call.

Test system: Vero E6 infected with SARS-CoV-2
Test: inhibition of SARS-CoV-2 cytopathic effect; higher = more antiviral protection, active = above 15
Details: 48 h

Row | SMILES | inhibition of SARS-CoV-2 cytopathic effect (1 nM) [%] | inhibition of SARS-CoV-2 cytopathic effect (8.33 nM) [%] | inhibition of SARS-CoV-2 cytopathic effect (100 nM) [%] | inhibition of SARS-CoV-2 cytopathic effect (833.33 nM) [%] | inhibition of SARS-CoV-2 cytopathic effect (10000 nM)
1 | C#C[C@]1(O)CC[C@H]2[C@@H]3CCC4=CC(=O)CC[C@@H]4[C@H]3CC[C@@]21CC [norgestrel] | -2 | -0.115 | 2.25 | -0.065 | 0.025%
2 | Cc1ccc(C(=O)Cn2c3c(sc2=N)CCCC3)cc1 [pifithrin-alpha] | -1.05 | -0.83 | -1.23 | -1.09 | -2.47%
3 | N#Cc1c(N)nc(SCC(N)=O)c(C#N)c1-c1ccc(OCC2CC2)cc1 | 4.36 | 2.85 | 2.51 | 10.1 | 12.1%
4 | O=[N+]([O-])c1ccccc1S(=O)(=O)NCC1CCC(CNC[C@H]2CCc3ccccc3C2)CC1 (stereo not given in full) | 0.09 | 1.35 | -1.44 | -4.04 | 42.4% (active)
5 | CCCCCCOC(=O)CCC(=O)CN [hexaminolevulinate] | -0.29 | 0.97 | 1.79 | 1.44 | 5.39%
6 | CN1CCN(CCCN2c3ccccc3Sc3ccc(S(=O)(=O)N(C)C)cc32)CC1 [thioproperazine] | 0.81 | 6.36 | 5.52 | 0.03 | 1.7%
7 | Oc1ccc(-c2nc3cc(O)cc(Br)c3o2)cc1 | 0.68 | 1.49 | 2.09 | 4.89 | 2.95%
8 | Cn1nnc2c(C(N)=O)ncn2c1=O [temozolomide] | 0.73 | -1.46 | -0.92 | -0.44 | -1.79%
9 | O=C1Cc2c([nH]c3ccc(Br)cc23)-c2ccccc2N1 [kenpaullone] | -1.82 | -2.19 | 0.37 | 0.56 | 12%
